# GALK inhibitor: qHTS Assay for Inhibitors of Human Galactokinase (GALK); Purified GALK, Kinase-Glo residual ATP luminescence; Potency, µM (series often up to 57.5 µM), for inactives: top-dose activity change, negative = inhibition, hits mostly inhibitors; actives 0.007% (n = 270,000); AID 1868, 2009
#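 Kinase-Glo Plus luminescence measured ATP left after a 1 h room-temperature reaction. The reaction used 5 nM GALK, 100 uM galactose and 35 uM ATP at pH 8.0 (20 mM HEPES, 5 mM MgCl2, 60 mM NaCl, 1 mM DTT, 0.01% BSA).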
# NPSR antag: qHTS Assay for Antagonists of the Neuropeptide S Receptor: cAMP Signal Transduction. Q6W5P4. CHO-NPSR cells, cAMP TR-FRET, antagonist mode. Potency, µM (titrated, usually from 38.3 µM), without a hit: at the highest dose activity change, negative = inhibition, most hits filed as inhibitors. actives 1% (n = 220,000). AID 1461, 2008; also: nearly all actives have a fitted effect of over 50% in size
# rTrxR1 inhibitor: qHTS Assay for Inhibitors of Mammalian Selenoprotein Thioredoxin Reductase 1 (TrxR1): qHTS | Potency, µM (highest dose often 114 µM), inactives show at the highest dose activity change, negative = inhibition, actives largely listed as inhibitors | actives 1% (n = 390,000) | AID 588453, 2011 | recombinant rTrxR1, NADPH fluorescence consumption, selenite substrate; also: nearly all actives have a fitted effect of over 65% in size
# Target sequence (O89049 whole entry, looked up): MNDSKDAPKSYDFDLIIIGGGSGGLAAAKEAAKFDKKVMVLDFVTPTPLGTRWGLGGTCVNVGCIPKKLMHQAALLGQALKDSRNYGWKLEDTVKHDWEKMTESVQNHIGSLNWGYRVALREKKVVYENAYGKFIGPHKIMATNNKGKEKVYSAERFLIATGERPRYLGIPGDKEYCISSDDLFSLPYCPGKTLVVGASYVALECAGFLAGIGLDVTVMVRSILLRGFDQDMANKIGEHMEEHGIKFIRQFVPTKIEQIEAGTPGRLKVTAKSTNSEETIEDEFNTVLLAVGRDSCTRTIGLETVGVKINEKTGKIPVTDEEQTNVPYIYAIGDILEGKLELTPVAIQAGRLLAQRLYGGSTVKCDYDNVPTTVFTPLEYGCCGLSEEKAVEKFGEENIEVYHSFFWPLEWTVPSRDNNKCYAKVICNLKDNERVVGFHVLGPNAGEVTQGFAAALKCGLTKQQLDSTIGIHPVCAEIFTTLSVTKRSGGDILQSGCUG
#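 Rat TrxR1 (90 nM in the dispensed reagent) was pre-reduced with 400 uM NADPH for 5 min at room temperature, then incubated with compound for 15 min. After 400 uM selenite was added, NADPH fluorescence (Ex 340/Em 450 nm) was followed for 8 min.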
# TrxR1 substrate: qHTS Assay for Substrates of Mammalian Selenoprotein Thioredoxin Reductase 1 (TrxR1): qHTS | Thioredoxin reductase 1, cytoplasmic (Rattus norvegicus), O89049 | purified TrxR1 substrate turnover, NADPH consumption readout | Potency, µM (titrated, usually from 114 µM), without a hit: at the top dose activity change, negative = substrate turnover | actives 0.01% (n = 390,000); also: nearly all actives have a fitted effect of over 50% in size
#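 Rat TrxR1, dispensed at 90 nM, was prereduced with 400 uM NADPH (final) for 5 min at ~22 deg C, then incubated with compound 15 min before 400 uM selenite. A first-read NADPH fluorescence drop versus no-compound background flagged substrates.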
# Numbers without * were called inactive; ? = inconclusive; . = no result given; ! = not active in a repeat; [ ] = remark or other dose. Hits are enriched below; roughly 1.2% of the tested compounds scored in any of these assays. Calls follow the shape of the dose curve; as a rule, active = well fitted curve in the direction sought with a large enough effect; inconclusive = small, poorly fitted or top-dose-only effect, or another doubt; inactive = no such curve, though single readings can be large; an effect the other way counts as inactive or inconclusive. % is scaled to controls: 0 for no effect and ±100 for the full control effect; potency is read from the fitted curve at half-maximal effect.
SMILES,GALK inhibitor,NPSR antag,rTrxR1 inhibitor,TrxR1 substrate
CC(=O)N(C1=C(Cl)C(=O)c2ccccc2C1=O)C1CCCCC1,3%,6.3µM*,?,-8%[57.1 µM]
Cc1ccccc1NC(=O)CCN1C(=O)c2ccccc2Sc2ncccc21,.,.,?,-1%
Cc1ccc(/C(C#N)=C\c2ccc(N3CCOCC3)o2)cc1,-1%,?,2.2µM*,-2%
CC(C)NC(=O)/C(C#N)=C/c1ccc(N(C)C)o1,-1%,13µM*,-39%,-25%[57.1 µM]
COc1cc2nc(N3CCCN(C)CC3)nc(NC3CCNCC3)c2cc1OC,.,.,-17%,294%
COc1ccc(NC(=O)CSc2nc3nc(C)c(Cc4ccccc4)c(C)n3n2)cc1OC,.,.,6%[57.1 µM],-2%[57.1 µM]
O=C(Nc1ccc(S(=O)(=O)N2CCCC2)cc1)c1ccccc1,.,.,22%[57.1 µM],11%[57.1 µM]
COc1ccc(C(=O)CCN2CCCCCC2)cc1,2%,-2%[46.1 µM],0.79µM*,7%
CCOC(=O)C1=C(O)c2ccccc2C(=O)/C1=C\c1ccc(C)cc1,-1%,-36%,11µM*,-18%
O=C1C2C3C=CC(CNS(=O)(=O)c4ccccc4)(O3)C2C(=O)N1c1ccc(Cl)cc1 (stereo unspecified),.,2%,10µM*,-2%
Cc1[nH]c2ccccc2c1C1C(c2ccccc2)=NN=C(C(C)C)N1O (stereo unspecified),0%,-19%,45µM*,-9%
Cc1ccc(/C=C/C(=O)Nc2nn[nH]n2)o1,0%,-3%,50µM*,-19%
Cc1ccc(-c2cc(C(=O)O)c3ccccc3n2)s1,2%,.,79µM*,827%
O=C(/C=C/c1ccc(Br)o1)NC(c1ccccc1)c1ccccc1,2%,?,20µM*,16%
Cc1ccc(C)c(S(=O)(=O)N(C)c2ccc(OC(=O)CN3C(=O)NC4(CCCC4)C3=O)cc2)c1,.,.,9%,-2%
CCNc1nc(NC(C)C)nc(N(C#N)CCOc2ccc(Cl)cc2Cl)n1,3%,10µM*,4%,2%
CCCCS(=O)(=O)c1oc(-c2cccs2)nc1S(=O)(=O)c1ccc(F)cc1,.,.,0.71µM*,12%
CCC(C)Cn1cnc2c(Sc3c([N+](=O)[O-])ncn3C)nc(N)nc21 (stereo unspecified),.,.,2.8µM*,1%
Cc1ccc(OCC(=O)Nc2ccc(O)c(-c3nc4cc(C)c(C)cc4o3)c2)cc1,.,.,?,1%
CC1=C(CC(=O)O)c2cc(F)ccc2/C1=C\c1ccc(S(C)(=O)=O)cc1,.,?,15%[57.1 µM],9%[57.1 µM]
O=C1C2C3C=CC(C3=C3CCCCC3)C2C(=O)N1c1ccccc1 (stereo unspecified),0%,-16%[46.1 µM],20µM*,4%
CCOC(=O)/C(=C\c1ccc(OC(F)F)cc1)C1=Nn2c(nnc2-c2ccc(Cl)cc2)SC1,-4%,10µM*,-14%,-4%
COc1cc(OC)c(C(=O)OCC(=O)NCC2CCCCC2)cc1OC,.,.,-12%,-9%
O=C(Oc1ccc(N(C(=O)c2ccncc2)S(=O)(=O)c2ccc(F)cc2)cc1)c1ccncc1,1%,4%,35µM*,?
COc1ccc(OCC(=O)N2CCN(c3cccc(Cl)c3)CC2)cc1,-3%,-13%[46.1 µM],25%[11.4 µM],9%[11.4 µM]
SMILES,GALK inhibitor,NPSR antag,rTrxR1 inhibitor,TrxR1 substrate
COc1cc2nc(Cl)nc(NC(C)C)c2cc1OC,.,.,?,-17%
O=C(/C=C/c1cccnc1)c1cc(F)ccc1O,2%,16%,-31%,25%
Cc1ccc(N(NC(=O)C(O)(c2ccccc2)c2ccccc2)C(=O)CCl)cc1,1%,2.5µM*,7.1µM*,0%
CC1=C(C)C(=O)N(c2ccccn2)C1=O,-3%,12%[46.1 µM],10%[57.1 µM],-9%
C=C(C(=O)c1ccccc1)C(C)C(=C)C(=O)c1ccccc1,-3%,10µM*,-18%,-4%
O=C(Cc1cccs1)NCCSc1c(-c2ccc(Cl)cc2)[nH]c2ccccc12,.,10µM*,67%[57.1 µM],77%[57.1 µM]
O=C(NNc1ccccc1[N+](=O)[O-])Nc1ccc(Cl)c(Cl)c1,-1%,-59%,13%,6%[57.1 µM]
COc1ccccc1-c1nc(S(=O)(=O)c2ccc(Cl)cc2)c(N2CCCCCC2)o1,.,.,24%,9%
Cc1ccc(N2C(=O)[C@@H]3C(c4cccnc4)=NO[C@@H]3C2=O)cc1,-2%,9%,45µM*,4%

# From PubChem
